Compounds without any hit were thinned out: in the full panel of roughly 79,000, 15% have a hit. A number with no mark means an inactive call. Activity calls are given as the source filed them. Cut-off read from the data, not from the text of the source: active = growth inhibition above about 70%; inactive = the rest.

Experimental findings from PubChem BioAssay (NCI) are described below.

Assay [1] in a line: NCI Yeast Anticancer Drug Screen. Data for the rad50 strain (AID 155).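 Note: 0% = growth of vehicle-only cultures of the same strain.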 The following applies: S. cerevisiae rad50 strain growth inhibition; at 50.0 µM; hits give high values. The essentials: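 Compounds were tested on a yeast strain with an engineered DNA damage repair alteration; the reported value is growth inhibition normalised to vehicle treatment.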
A short description of assay [2]: NCI Yeast Anticancer Drug Screen. Data for the mec2-1 strain (AID 157). The following applies: S. cerevisiae mec2-1 strain, at 50.0 µM, hits give high values. The method in brief:
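Yeast mec2-1 mutant treated with compound. Readout: growth inhibition vs vehicle controls.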

Assay [3] can be described thus: NCI Yeast Anticancer Drug Screen. Data for the sgs1 mgt1 strain (AID 161).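 Note: 0% = growth of cultures given vehicle only.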 To be noted: S. cerevisiae sgs1 mgt1 strain, at 50.0 µM, hits give high values. The method in brief:
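Test agents were incubated with a DNA-repair-mutant yeast strain. Growth was then read and compared against vehicle-treated controls.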

Assay [4] can be described thus: NCI Yeast Anticancer Drug Screen. Data for the cln2 rad14 strain (AID 165).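 Note: 0% = growth equal to vehicle treated cultures.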 To be noted: S. cerevisiae cln2 rad14 strain, at 50.0 µM, hits give high values. The method in brief: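 cln2 rad14 yeast strain; compound exposure; growth inhibition read vs vehicle controls.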
A short description of assay [5]: NCI Yeast Anticancer Drug Screen. Data for the bub3 strain (AID 167). To be noted: S. cerevisiae bub3 mutant strain, at 50.0 µM, hits give high values. The essentials: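 Growth of a checkpoint-deficient yeast mutant is measured after compound exposure. Values represent inhibition relative to vehicle.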
A short description of assay [6]: NCI Yeast Anticancer Drug Screen. Data for the mlh1 rad18 strain (AID 175). To be noted: S. cerevisiae mlh1 rad18 strain growth inhibition; at 50.0 µM; hits give high values. The method in brief: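 Yeast w/ defined DNA-repair lesions; compound exposure; growth vs vehicle controls → % inhibition.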

Regarding `CCN(CC)CCCN1CC(=O)N2CCCCN2C(=O)C1`, the growth inhibition is 28.8% in assay [1]; -3.6% in assay [2]; 13.4% in assay [3]; 6.15% in assay [4]; 3.05% in assay [5]; 8.9% in assay [6].
On to `CCN(CC)CC#CCOc1ccc(/C=C/c2ccccn2)cc1`, for which the growth inhibition in assay [1] was 0.35%; in assay [2] it was -13.4%; in assay [3], 7.1%; in assay [4] it was -14%; in assay [5] it was 5.65%; in assay [6], -21.4%.
Turning to `CC1(C)CCc2cc3c(O)c(-c4ccccc4)c(=O)oc3cc2O1`, the growth inhibition in assay [1] is -9.45%; in assay [2], 2.15%; in assay [3], -0.65%; in assay [4], -17.2%; in assay [5], -5.75%; in assay [6], 7.45%.
In the case of `Cc1ccc2cccc(-c3cccc4ccccc34)c2n1`, the growth inhibition in assay [1] is 5.3%; in assay [2], 7.9%; in assay [3] it was 3.4%; in assay [4], -0.05%; in assay [5], -2.35%; in assay [6], 28.8%.
For `Cc1ccc(SS(=O)(=O)c2ccc([N+](=O)[O-])cc2)cc1`, the growth inhibition in assay [1] is 13.9%; in assay [2], 12.4%; in assay [3], 9.3%; in assay [4], -29.4%; in assay [5], -5.45%; in assay [6] it was 16.6%.
Take `COC(=O)c1cccc2c(N)c(N)cc(C(=O)OC)c12`: the growth inhibition in assay [1] was 17.5%; in assay [2], 18.2%; in assay [3], 24.8%; in assay [4], 28.2%; in assay [5] it was 9.3%; in assay [6], 31.4%.
As to `Nc1ccc(CCCCOc2ccccc2)cc1`, the growth inhibition is 98.6% (active) in assay [1]; 99% (active) in assay [2]; 98.5% (active) in assay [3]; 98.5% (active) in assay [4]; 99% (active) in assay [5]; 98.4% (active) in assay [6].
`CCNc1nc(C)nc2c1cnn2C`: the growth inhibition is 5% in assay [1]; 4.85% in assay [2]; -1.85% in assay [3]; -13.2% in assay [4]; 17.8% in assay [5]; -1% in assay [6].
In the case of `COC(=O)c1cc(CC2Cc3cc4c(cc3C2)CCC4)cc2c1CCC2`, the growth inhibition in assay [1] is -16.7%; in assay [2] it was -8.85%; in assay [3], -29.1%; in assay [4], 15.3%; in assay [5], 0.7%; in assay [6] it was -1.25%.
`CCCCCCCCCCCCN1CCCN(CCCCCCCCCCCC)CC1`: the growth inhibition in assay [1] was 56.7%; in assay [2], 99.2% (active); in assay [3], 7.45%; in assay [4], 96.7% (active); in assay [5] it was 98.7% (active); in assay [6], 99.2% (active).
`CSc1nc(=O)n(CCC#N)nc1SC`: the growth inhibition in assay [1] is 32.6%; in assay [2], 21.9%; in assay [3], 34.9%; in assay [4], -7.65%; in assay [5] it was 4.25%; in assay [6] it was 12.2%.
Consider `CCOC(=O)C(Cc1ccc([N+](=O)[O-])cc1)NC(=O)CC1c2ccccc2-c2ccccc21` (stereo not given), for which the growth inhibition in assay [1] was -10.1%; in assay [2], 1.05%; in assay [3] it was 3.4%; in assay [4] it was -35%; in assay [5] it was -9.9%; in assay [6], -8.95%.
With `CCOC(=O)c1ccc(N=Nc2c(N)nc(N)nc2N)cc1`, the growth inhibition in assay [1] was -10.4%; in assay [2], 10.3%; in assay [3] it was -1.7%; in assay [4], -61.4%; in assay [5] it was -0.15%; in assay [6], -11%.
For `C/C(CCc1ccccc1)=N/Nc1ccc([N+](=O)[O-])cc1[N+](=O)[O-]`, the growth inhibition in assay [1] is 0.65%; in assay [2], -4.75%; in assay [3], 10.2%; in assay [4], 0.05%; in assay [5] it was 13.4%; in assay [6], -4.55%.
As for `COC(=O)C(Cc1ccc2c(c1)CCC2)Cc1ccc2c(c1)CCC2`, the growth inhibition in assay [1] is -46.9%; in assay [2], -16.4%; in assay [3], -7.4%; in assay [4], -41.6%; in assay [5] it was 11.1%; in assay [6] it was -22.4%.
On to `CCCCC(C)(CCN)CCCC`, for which the growth inhibition is 5.05% in assay [1]; 1.4% in assay [2]; -5.05% in assay [3]; 7.4% in assay [4]; -3% in assay [5]; 0.1% in assay [6].
As to `COc1ccc(C2(C)OCCCC2([NH-])C[NH-])cc1.[Cl][Pt+2][Cl]` (stereo not given), the growth inhibition was 10.9% in assay [1]; -3.15% in assay [2]; -2.95% in assay [3]; 21.6% in assay [4]; -0.4% in assay [5]; 9.45% in assay [6].
With `O=C(Nc1ccc(Cl)cc1C(=O)O)c1ccc([N+](=O)[O-])cc1`, the growth inhibition in assay [1] was 23.1%; in assay [2], 18.2%; in assay [3], 26.7%; in assay [4], 38.8%; in assay [5], 23.9%; in assay [6] it was 53.2%.
Turning to `CNC(=O)OCC#CCOC(=O)NC`, the growth inhibition in assay [1] was -17.5%; in assay [2] it was -9.9%; in assay [3], -23.2%; in assay [4], -4.85%; in assay [5], -10.5%; in assay [6], -25.1%.
Take `c1ccc(CCc2nc3ccccc3[nH]2)cc1`: the growth inhibition in assay [1] was -1.9%; in assay [2], 11.1%; in assay [3] it was 1.5%; in assay [4], -33.6%; in assay [5] it was -37.1%; in assay [6] it was -10.9%.
